Measurements from PubChem BioAssay (EPA / NIEHS).
“And” between values parts separate entries of the source, which are not always exact repeats. Equal values may be shown once. Results filed as inconclusive are left out. Some compounds were tested as several samples or in several runs, with calls that do not always agree. The source made the active and inactive calls. The calls were made as follows, unless noted: active = hit-call score of the fitted dose curve at least 0.9, where 1 is the maximum; inactive = score below 0.9.

Tests used:
[1] = target: Bile acid receptor (Homo sapiens) (UniProt Q96RI1); experiment: ATG_FXR_TRANS: Attagene TRANS-FACTORIAL HepG2 Assay for Farnesoid X Receptor (FXR) (AID 2282979; active = hit-call score of the fitted dose curve at least 0.9, where 1 is the maximum;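 also: hits raise reporter mRNA above DMSO so AC50 marks FXR activation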); details: HepG2 Attagene TRANS FXR-GAL4 reporter transcription
In short: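 Chimeric FXR-GAL4 activity in transiently transfected human HepG2 liver cells is scored as induction of reporter mRNA after 24 h of dosing. Detection uses RT-PCR with fluorescent labelling and capillary electrophoresis, with DMSO serving as baseline.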

[2] = target: Hepatocyte nuclear factor 4-alpha (Homo sapiens) (UniProt P41235); experiment: ATG_HNF4a_TRANS: Attagene TRANS-FACTORIAL HepG2 Assay for human Hepatocyte Nuclear Factor 4 alpha (HNF4a) (AID 2282982; active = hit-call score of the fitted dose curve at least 0.9, where 1 is the maximum); details: HepG2 HNF4a transactivation reporter, mRNA readout
In short: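 HepG2 cells transiently transfected with multiplexed GAL4-UAS reporter units responsive to chimeric NR-GAL4 proteins; compound exposure 24 h. Reporter mRNA quantified by RT-PCR, 6-FAM labelling, HpaI digestion and capillary electrophoresis; gain of signal versus DMSO baseline.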

[3] = ATG_M_06_TRANS: Attagene TRANS-FACTORIAL HepG2 Assay for M06 Transcription Factor (Internal Marker) (AID 2282983; active = hit-call score of the fitted dose curve at least 0.9, where 1 is the maximum;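 also: reporter transcript level by RT-PCR then capillary electrophoresis fluorescence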); details: HepG2 Attagene TRANS M06 internal marker reporter
In short: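 Measured by capillary electrophoresis of fluorescently labelled RT-PCR products, this endpoint reflects reporter mRNA in HepG2 cells harbouring exogenous NR-GAL4 reporter constructs after 24 h exposure, with DMSO as baseline.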

[4] = target: Nuclear receptor subfamily 4 group A member 2 (Homo sapiens) (UniProt P43354); experiment: ATG_NURR1_TRANS: Attagene TRANS-FACTORIAL HepG2 Assay for human Nuclear Receptor Related Protein 1 (NURR1) (AID 2282985; active = hit-call score of the fitted dose curve at least 0.9, where 1 is the maximum); details: HepG2 Attagene TRANS reporter, mRNA readout
In short: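 HepG2 cells transiently transfected with GAL4-UAS reporter units and chimeric NR-Gal4 constructs; chemical exposure 24 h. Reporter mRNA quantified by RT-PCR, fluorescent labelling and capillary electrophoresis; gain of signal fitted relative to DMSO baseline.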

[5] = target: Transcriptional activator Myb (Homo sapiens) (UniProt P10242); experiment: ATG_Myb_CIS: Attagene CIS-FACTORIAL HepG2 Assay for human Myeloblastosis (Myb) Proto-Oncogene Transcription Factor (AID 2282986); details: HepG2 Attagene CIS-FACTORIAL Myb reporter transcription; actives raise or lower the signal
In short: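 HepG2 cells were transiently transfected with cis-regulated multiple reporter transcription units reflecting endogenous Myb activity, then exposed to compound for 24 hours. Reporter mRNA was measured by RT-PCR with capillary electrophoresis; bidirectional fitting versus DMSO baseline.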

[6] = target: Nuclear respiratory factor 1 (Homo sapiens) (UniProt Q16656); experiment: ATG_NRF1_CIS: Attagene CIS-FACTORIAL HepG2 Assay for human Nuclear Respiratory Factor 1 (NRF1) Orphan Gene (AID 2282987); details: HepG2 NRF1 cis-element reporter, Attagene multiplex; actives raise or lower the signal
In short: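 HepG2 cells transiently transfected with multiple reporter transcription units under cis-regulatory promoter control, so endogenous transcription-factor activity is read. After 24 h compound exposure, reporter mRNA quantified by RT-PCR, fluorescent labelling, HpaI digestion and capillary electrophoresis; bidirectional fitting versus DMSO.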

[7] = ATG_NFI_CIS: Attagene CIS-FACTORIAL HepG2 Assay for human Nuclear Factor I (NFI) (AID 2282989); details: HepG2 cis-regulatory reporter, NFI response element transcription; actives raise or lower the signal
In short: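 Reporter transcription driven by endogenous transcription factors in HepG2 cells; 24 h treatment. Quantitation by labelled RT-PCR fragments on capillary electrophoresis, gain- or loss-of-signal relative to DMSO.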

[8] = target: Myc proto-oncogene protein (Homo sapiens) (UniProt P01106); experiment: ATG_Myc_CIS: Attagene CIS-FACTORIAL HepG2 Assay for human Myelocytomatosis (Myc) Proto-Oncogene Transcription Factor (AID 2282990); details: HepG2, Attagene cis-reporter transcription factor activity; actives raise or lower the signal
In short: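 HepG2 cells transiently transfected with multiple cis-promoter-driven reporter transcription units, so endogenous TF activity is read. After 24 h compound exposure, reporter mRNA was quantified by RT-PCR, 6-FAM labelling, HpaI digestion and capillary electrophoresis; bidirectional fit versus DMSO.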

[9] = ATG_NF_kB_CIS: Attagene CIS-FACTORIAL HepG2 Assay for human Nuclear Factor Kappa B (NF-kB) (AID 2282991); details: HepG2 Attagene cis-factorial NF-kB reporter mRNA; actives raise or lower the signal
In short: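 HepG2 cells transiently transfected with multiplexed cis-element reporter units measuring endogenous transcription factor activity; reporter mRNA read 24 h after dosing by RT-PCR, fluorescent labelling, HpaI digestion and capillary electrophoresis. Bidirectional fit against DMSO baseline.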

[10] = ATG_NRF2_ARE_CIS: Attagene CIS-FACTORIAL HepG2 Assay for human Nuclear Factor Erythroid 2 Related Factor 2 (NFR2) response to Antioxidant Response Elements (ARE) (AID 2282992); details: HepG2 Attagene ARE/NRF2 reporter, transcription factor activity; actives raise or lower the signal;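 as to AC50: reporter mRNA level measured by RT-PCR and capillary electrophoresis fluorescence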
In short: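 Transient MRTU transfection of HepG2; 24 h compound exposure; TriZol RNA, RT with oligo(dT), PCR, 6-FAM primer extension, HpaI cut, CE. Bidirectional fit vs DMSO.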

[11] = ATG_Oct_MLP_CIS: Attagene CIS-FACTORIAL HepG2 Assay for human Octamer-Binding Transcription Factor (Oct) (AID 2282993); details: HepG2 Attagene cis-factorial Oct reporter, mRNA; actives raise or lower the signal
In short: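 Transfected HepG2 cells, 24 h treatment. Reporter mRNA quantified by RT-PCR–capillary electrophoresis; bidirectional fitting against DMSO.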

[12] = target: Cellular tumor antigen p53 (Homo sapiens) (UniProt P04637); experiment: ATG_p53_CIS: Attagene CIS-FACTORIAL HepG2 Assay for human p53 Transcription Factor (AID 2282994); details: HepG2 p53 cis-element reporter, Attagene mRNA; actives raise or lower the signal
In short: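 HepG2, transient MRTU transfection (cis promoter elements, endogenous TFs); 24 h dosing; RNA isolation, RT-PCR, 6-FAM primer extension, HpaI digest, CE fluorescence; bidirectional fit vs DMSO.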

[13] = BSK_3C_TissueFactor: BioMAP Diversity Plus: 3C Assay for Tissue Factor Biomarker Activity (AID 2282997); details: BioMAP 3C HUVEC, tissue factor biomarker readout; actives raise or lower the signal
In short: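 Values derive from bidirectional curve fitting against DMSO of Tissue Factor ELISA signals, taken 24 h after dosing primary human umbilical vein endothelial cells.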

[14] = BSK_3C_uPAR: BioMAP Diversity Plus: 3C Assay for Urokinase-type plasminogen activator receptor (uPAR) Biomarker Activity (AID 2282998); details: BioMAP 3C HUVEC, uPAR biomarker ELISA; actives raise or lower the signal
In short: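 Readout: ELISA for surface uPAR. System: human umbilical vein endothelial primary cells, 24 h after chemical exposure. Analysis: bidirectional fit, DMSO baseline.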

[15] = BSK_3C_VCAM1: BioMAP Diversity Plus: 3C Assay for Vascular cell adhesion molecule 1 (VCAM1) Biomarker Activity (AID 2282999); details: BioMAP 3C HUVEC, VCAM1 ELISA, cytokine-stimulated; actives raise or lower the signal
In short: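 Human umbilical vein endothelial cells were dosed with compound for 24 h, after which cell-surface VCAM-1 was quantified by ELISA. Bidirectional curve fitting used DMSO as negative control and activity baseline.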

[16] = BSK_4H_Eotaxin3: BioMAP Diversity Plus: 4H Assay for Eotaxin 3 Biomarker Activity (AID 2283000); details: primary human endothelial cells (HUVEC); actives raise or lower the signal
In short: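 Endothelial primary cells (human umbilical vein) exposed to compound for 24 h. ELISA detection of Eotaxin-3.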

[17] = target: Oxysterols receptor LXR-beta (Homo sapiens) (UniProt P55055); experiment: ATG_LXRb_TRANS: Attagene TRANS-FACTORIAL HepG2 Assay for human Liver X Receptor beta (LXRb) (AID 2282981; active = hit-call score of the fitted dose curve at least 0.9, where 1 is the maximum); details: HepG2 Attagene TRANS GAL4-LXRb reporter, mRNA
In short: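 HepG2 cells transiently transfected with multiple reporter transcription units carrying chimeric NR-Gal4 proteins acting on GAL4-UAS reporters; compound exposure 24 h. Reporter mRNA quantified by RT-PCR, 6-FAM labelling, HpaI digestion and capillary electrophoresis; gain of signal versus DMSO.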

[18] = target: human Peroxisome Proliferator-activated Receptor alpha (PPARa), PPARA (gene 5465) (UniProt Q07869); experiment: ATG_PPARa_TRANS: Attagene TRANS-FACTORIAL HepG2 Assay for human Peroxisome Proliferator-activated Receptor alpha (PPARa) (AID 2283001; active = hit-call score of the fitted dose curve at least 0.9, where 1 is the maximum;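 as to AC50: potency for gain of reporter signal over DMSO so agonist or activator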)
In short: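 HepG2 cells transiently transfected with multiplexed GAL4-UAS reporter units and chimeric NR-Gal4 constructs were dosed for 24 h. Reporter mRNA was measured by RT-PCR with fluorescent labelling and capillary electrophoresis; gain of signal fitted against DMSO.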

[19] = ATG_M_32_TRANS: Attagene TRANS-FACTORIAL HepG2 Assay for M32 Transcription Factor (Internal Marker) (AID 2282984; active = hit-call score of the fitted dose curve at least 0.9, where 1 is the maximum;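 also: transcript level of a background control reporter unit measured by RT-PCR and capillary electrophoresis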); details: HepG2 Attagene TRANS M32 internal marker reporter
In short: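 HepG2 cells transiently transfected with multiple GAL4-UAS reporter transcription units, dosed for 24 hours; reporter mRNA quantified by RT-PCR, 6-FAM primer extension, HpaI digestion and capillary electrophoresis. Gain-of-signal fitted versus DMSO baseline; internal background-control marker.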

Measured: AC50

Oxysterols receptor LXR-beta (Homo sapiens), sequence (P55055 whole entry, looked up, the tested form may be a part): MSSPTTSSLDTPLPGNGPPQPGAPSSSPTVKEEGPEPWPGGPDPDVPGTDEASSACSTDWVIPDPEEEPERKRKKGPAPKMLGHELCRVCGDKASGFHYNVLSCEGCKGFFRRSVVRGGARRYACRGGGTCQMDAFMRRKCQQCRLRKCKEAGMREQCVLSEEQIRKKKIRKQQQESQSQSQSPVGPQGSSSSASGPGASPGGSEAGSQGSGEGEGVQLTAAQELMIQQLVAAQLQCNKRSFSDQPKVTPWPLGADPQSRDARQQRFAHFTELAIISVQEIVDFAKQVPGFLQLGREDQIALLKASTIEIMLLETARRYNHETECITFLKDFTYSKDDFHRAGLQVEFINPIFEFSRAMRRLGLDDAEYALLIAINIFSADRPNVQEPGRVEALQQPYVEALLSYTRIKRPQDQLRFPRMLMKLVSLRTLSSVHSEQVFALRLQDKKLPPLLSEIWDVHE
human Peroxisome Proliferator-activated Receptor alpha (PPARa), PPARA (gene 5465), sequence (Q07869 whole entry, looked up, the tested form may be a part): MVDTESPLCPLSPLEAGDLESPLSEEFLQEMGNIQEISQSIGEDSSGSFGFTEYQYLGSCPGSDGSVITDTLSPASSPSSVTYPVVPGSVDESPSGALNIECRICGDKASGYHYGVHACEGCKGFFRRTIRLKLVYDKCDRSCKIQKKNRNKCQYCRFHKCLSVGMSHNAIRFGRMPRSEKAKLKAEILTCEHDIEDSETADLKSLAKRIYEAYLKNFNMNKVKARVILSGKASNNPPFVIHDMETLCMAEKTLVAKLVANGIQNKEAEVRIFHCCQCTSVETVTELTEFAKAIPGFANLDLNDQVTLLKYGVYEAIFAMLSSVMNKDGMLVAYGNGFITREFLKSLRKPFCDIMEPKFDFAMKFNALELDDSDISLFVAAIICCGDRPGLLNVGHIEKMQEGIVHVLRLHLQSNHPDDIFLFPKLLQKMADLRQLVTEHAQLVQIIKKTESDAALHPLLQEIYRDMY
Cellular tumor antigen p53 (Homo sapiens), sequence (P04637 whole entry, looked up): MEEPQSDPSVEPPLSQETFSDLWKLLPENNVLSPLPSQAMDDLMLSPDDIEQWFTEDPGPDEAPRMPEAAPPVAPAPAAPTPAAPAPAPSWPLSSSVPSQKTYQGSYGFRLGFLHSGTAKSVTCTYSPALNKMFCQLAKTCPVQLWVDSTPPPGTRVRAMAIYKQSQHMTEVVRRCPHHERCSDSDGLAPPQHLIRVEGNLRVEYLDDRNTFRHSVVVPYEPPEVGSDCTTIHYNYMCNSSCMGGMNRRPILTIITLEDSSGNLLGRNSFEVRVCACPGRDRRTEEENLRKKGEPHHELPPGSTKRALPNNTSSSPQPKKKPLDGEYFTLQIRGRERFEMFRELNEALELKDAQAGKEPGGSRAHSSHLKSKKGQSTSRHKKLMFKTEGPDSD
Bile acid receptor (Homo sapiens), sequence (Q96RI1 whole entry, looked up, the tested form may be a part): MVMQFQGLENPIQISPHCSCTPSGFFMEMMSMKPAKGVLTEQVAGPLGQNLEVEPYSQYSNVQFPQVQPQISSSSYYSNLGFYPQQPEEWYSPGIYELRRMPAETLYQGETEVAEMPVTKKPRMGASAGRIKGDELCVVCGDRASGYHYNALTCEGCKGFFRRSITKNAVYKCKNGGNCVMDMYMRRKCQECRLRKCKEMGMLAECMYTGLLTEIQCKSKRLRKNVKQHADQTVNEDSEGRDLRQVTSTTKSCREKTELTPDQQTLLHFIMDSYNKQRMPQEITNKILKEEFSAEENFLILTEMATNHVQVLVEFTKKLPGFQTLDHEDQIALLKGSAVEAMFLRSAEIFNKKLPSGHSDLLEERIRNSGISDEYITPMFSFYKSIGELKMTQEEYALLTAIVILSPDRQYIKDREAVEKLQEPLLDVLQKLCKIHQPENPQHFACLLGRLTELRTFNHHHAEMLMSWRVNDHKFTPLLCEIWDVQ
Hepatocyte nuclear factor 4-alpha (Homo sapiens), sequence (P41235 whole entry, looked up, the tested form may be a part): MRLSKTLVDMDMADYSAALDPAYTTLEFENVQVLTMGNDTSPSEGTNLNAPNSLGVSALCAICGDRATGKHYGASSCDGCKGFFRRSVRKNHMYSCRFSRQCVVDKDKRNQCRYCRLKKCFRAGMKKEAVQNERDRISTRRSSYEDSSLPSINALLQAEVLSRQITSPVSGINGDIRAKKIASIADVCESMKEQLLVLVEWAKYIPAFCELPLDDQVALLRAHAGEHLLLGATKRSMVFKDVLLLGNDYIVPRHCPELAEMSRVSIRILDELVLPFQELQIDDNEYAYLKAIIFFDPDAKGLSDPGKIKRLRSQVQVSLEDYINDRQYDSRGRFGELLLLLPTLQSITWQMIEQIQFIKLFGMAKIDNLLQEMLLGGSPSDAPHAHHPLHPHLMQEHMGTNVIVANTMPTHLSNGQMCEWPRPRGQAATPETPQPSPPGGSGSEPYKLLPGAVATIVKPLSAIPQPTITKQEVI
Nuclear receptor subfamily 4 group A member 2 (Homo sapiens), sequence (P43354 whole entry, looked up, the tested form may be a part): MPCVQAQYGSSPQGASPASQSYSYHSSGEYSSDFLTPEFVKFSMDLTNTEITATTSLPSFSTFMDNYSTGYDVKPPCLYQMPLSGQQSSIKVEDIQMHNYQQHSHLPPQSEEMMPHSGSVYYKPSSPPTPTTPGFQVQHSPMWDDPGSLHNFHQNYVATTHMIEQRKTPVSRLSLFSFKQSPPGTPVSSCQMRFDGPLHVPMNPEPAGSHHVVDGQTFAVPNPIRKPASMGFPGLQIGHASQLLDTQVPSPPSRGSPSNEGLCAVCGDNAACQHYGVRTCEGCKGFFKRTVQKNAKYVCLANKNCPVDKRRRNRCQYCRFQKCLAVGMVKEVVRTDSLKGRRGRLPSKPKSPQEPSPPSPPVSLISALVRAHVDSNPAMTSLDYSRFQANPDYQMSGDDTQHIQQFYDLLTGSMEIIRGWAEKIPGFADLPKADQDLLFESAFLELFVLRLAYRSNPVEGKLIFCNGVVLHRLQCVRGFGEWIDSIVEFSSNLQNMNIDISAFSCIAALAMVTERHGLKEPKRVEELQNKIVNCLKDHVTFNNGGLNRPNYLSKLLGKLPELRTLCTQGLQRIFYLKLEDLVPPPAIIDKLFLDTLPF
Transcriptional activator Myb (Homo sapiens), sequence (P10242 whole entry, looked up): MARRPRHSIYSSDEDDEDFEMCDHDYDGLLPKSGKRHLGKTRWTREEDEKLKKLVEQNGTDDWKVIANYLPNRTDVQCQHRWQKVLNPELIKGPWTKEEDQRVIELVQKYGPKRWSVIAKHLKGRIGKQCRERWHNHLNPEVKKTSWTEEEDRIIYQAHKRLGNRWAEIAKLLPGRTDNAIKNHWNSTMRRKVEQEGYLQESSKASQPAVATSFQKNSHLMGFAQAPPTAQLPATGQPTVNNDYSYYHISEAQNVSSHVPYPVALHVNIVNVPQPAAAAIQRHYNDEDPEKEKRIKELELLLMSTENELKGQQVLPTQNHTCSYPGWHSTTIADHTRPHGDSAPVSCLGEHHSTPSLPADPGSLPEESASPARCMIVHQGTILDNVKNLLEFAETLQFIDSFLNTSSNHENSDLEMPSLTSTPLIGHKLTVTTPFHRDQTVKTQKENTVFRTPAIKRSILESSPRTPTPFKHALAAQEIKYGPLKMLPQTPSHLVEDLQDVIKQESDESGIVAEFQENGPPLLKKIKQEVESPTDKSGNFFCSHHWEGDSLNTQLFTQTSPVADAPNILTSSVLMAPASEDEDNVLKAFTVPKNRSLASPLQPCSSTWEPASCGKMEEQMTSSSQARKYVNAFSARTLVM
Myc proto-oncogene protein (Homo sapiens), sequence (P01106 whole entry, looked up): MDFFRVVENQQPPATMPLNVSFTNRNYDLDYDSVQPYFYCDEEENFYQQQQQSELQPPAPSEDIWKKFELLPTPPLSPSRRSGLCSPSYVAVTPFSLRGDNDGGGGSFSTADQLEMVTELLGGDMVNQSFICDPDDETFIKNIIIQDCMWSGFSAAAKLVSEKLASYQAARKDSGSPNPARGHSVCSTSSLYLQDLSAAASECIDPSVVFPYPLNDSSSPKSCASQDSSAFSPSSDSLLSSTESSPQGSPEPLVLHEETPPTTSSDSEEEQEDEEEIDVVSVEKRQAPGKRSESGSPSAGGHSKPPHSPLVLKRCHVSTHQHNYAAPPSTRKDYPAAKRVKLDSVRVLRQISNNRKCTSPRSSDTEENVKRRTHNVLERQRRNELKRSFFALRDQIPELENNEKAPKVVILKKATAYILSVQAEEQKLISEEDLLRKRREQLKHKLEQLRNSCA
Nuclear respiratory factor 1 (Homo sapiens), sequence (Q16656 whole entry, looked up): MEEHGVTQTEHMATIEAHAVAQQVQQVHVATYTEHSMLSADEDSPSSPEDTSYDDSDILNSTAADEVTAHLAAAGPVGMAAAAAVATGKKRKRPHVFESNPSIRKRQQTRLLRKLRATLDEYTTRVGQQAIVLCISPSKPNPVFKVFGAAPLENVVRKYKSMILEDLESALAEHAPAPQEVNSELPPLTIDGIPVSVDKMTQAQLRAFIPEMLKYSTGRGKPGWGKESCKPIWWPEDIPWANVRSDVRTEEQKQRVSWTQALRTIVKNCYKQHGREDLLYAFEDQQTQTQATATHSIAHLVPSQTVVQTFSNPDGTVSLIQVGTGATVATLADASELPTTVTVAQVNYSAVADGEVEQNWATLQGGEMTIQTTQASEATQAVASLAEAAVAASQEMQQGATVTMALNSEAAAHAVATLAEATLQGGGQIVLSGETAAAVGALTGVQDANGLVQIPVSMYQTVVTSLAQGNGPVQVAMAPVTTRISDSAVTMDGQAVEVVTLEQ

CCN(Cc1cccc(S(=O)(=O)O)c1)c1ccc(C(=C2C=CC(=[N+](CC)Cc3cccc(S(=O)(=O)O)c3)C=C2)c2ccccc2S(=O)(=O)[O-])cc1
not listed: [17] | [18] | [19]
inactive: all other assays above

CCCCCCCCOc1ccc(C(=O)c2ccccc2)c(O)c1
active: [13] 13.2 µM
not listed: [2] | [3] | [11] | [19]
inactive: all other assays above

CC(C)(c1cc(Br)c(O)c(Br)c1)c1cc(Br)c(O)c(Br)c1
inactive: [1] | [17] | [2] | [3] | [4] | [5] | [6] | [8] | [9] | [12]
active: [6] 53.3 µM | [7] 57.6 µM and 54.7 µM | [8] 38.2 µM | [10] 55.9 µM and 57.6 µM | [11] 47 µM and 40.3 µM | [12] 22.9 µM | [13] 31.1 µM | [14] 31.6 µM | [15] 32.1 µM | [16] 30.1 µM

CCCCOC(=O)CC(CC(=O)OCCCC)(OC(C)=O)C(=O)OCCCC
not listed: [17]
inactive: all other assays above

CC/C(=C(/CC)c1ccc(O)cc1)c1ccc(O)cc1
inactive: [1] | [17] | [2] | [3] | [4] | [5] | [6] | [7] | [8] | [10] | [12]
active: [7] 13.9 µM | [8] 18.6 µM | [10] 12.7 µM [middle of 4 runs] | [12] 11.1 µM | [13] 27.1 µM | [14] 16.6 µM | [15] 32.5 µM | [16] 27.6 µM

CCO[Si](CCCNC(N)=O)(OCC)OCC
not listed: [2] | [9] | [11] | [17] | [18] | [19]
inactive: all other assays above

O=C(Nc1ccc(Cl)cc1)Nc1ccc(Cl)c(Cl)c1
active: [10] 6.66 µM | [11] 5.12 µM | [14] 1.89 µM | [15] 3.5 µM | [16] 2.4 µM
not listed: [19]
inactive: all other assays above

O=C1c2ccccc2C(=O)N1CCc1noc(-c2ccc(CN3CCCCCC3)s2)n1
active: [10] 23.1 µM
not listed: [17] | [18] | [19]
inactive: all other assays above

O=C(O)c1ccccc1C(=O)OCc1ccccc1
not listed: [2] | [19]
inactive: all other assays above

Cc1c2ccccc2c(C)c2c1ccc1ccccc12
active: [8] 64.1 µM | [10] 12.4 µM | [14] 15.2 µM | [15] 20 µM | [16] 28.6 µM | [18] 148 µM
not listed: [2] | [4] | [11]
inactive: all other assays above

CN(C)C(=O)C1(N2CCCCC2)CCN(CC[C@@]2(c3ccc(Cl)c(Cl)c3)CN(C(=O)c3ccccc3)CCO2)CC1
active: [9] 620 nM | [10] 0.458 µM | [13] 33.1 µM | [14] 7.23 µM | [15] 29.5 µM | [16] 27.9 µM
not listed: [2] | [17] | [19]
inactive: all other assays above

Cc1cc(F)ccc1-c1cc(N2CC[C@@H](O)[C@H]2CO)ncc1N(C)C(=O)C(C)(C)c1cc(C(F)(F)F)cc(C(F)(F)F)c1
active: [13] 12.4 µM | [14] 9.24 µM | [15] 11.8 µM | [16] 12.5 µM
not listed: [2] | [3] | [11] | [18] | [19]
inactive: all other assays above
